From PubChem BioAssay (NCATS)
Inconclusive results are not listed. Entries that show only a call come without a potency. Active and inactive are the calls of the source. Calls follow the shape of the dose curve; as a rule, active = well fitted inhibition curve with a large enough effect; inconclusive = small, poorly fitted or top-dose-only effect; inactive = flat fitted curve, though single readings scatter.

Target: Calcium and integrin-binding protein 1 (Homo sapiens) (UniProt Q99828)
Experiment: Primary qHTS for Identification of Calcium Integrin Binding Protein 1 (CIB1) Competitor (AID 1508620); also: top concentration of the series differs between compounds
Conditions: CIB1-GST / FITC-alphaIIb peptide fluorescence polarization; series mostly up to 114 µM
Method in brief: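 Fluorescence polarization competition: GST-tagged CIB1 (1 uM final) preincubated with compound 15 min at room temperature, then FITC-labelled alphaIIb peptide (100 nM final) added. After 15 min at room temperature, polarization read at Ex 480/Em 540.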

Chain of Calcium and integrin-binding protein 1 (Homo sapiens) (Q99828 whole entry, looked up): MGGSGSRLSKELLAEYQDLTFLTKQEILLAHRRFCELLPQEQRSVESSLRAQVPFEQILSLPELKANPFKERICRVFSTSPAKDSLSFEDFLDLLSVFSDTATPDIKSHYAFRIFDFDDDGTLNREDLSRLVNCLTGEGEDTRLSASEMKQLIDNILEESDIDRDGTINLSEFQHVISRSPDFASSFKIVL

SMILES | Potency
O=C(Nc1ccc(-c2nc3ccccc3[nH]2)cc1)c1ccc2cc[nH]c2c1 | inactive
Cc1cnc(-c2ccccc2C(C)O)nc1NCc1ccc(-c2cccnc2)cc1 (stereo unspecified) | inactive
O=C(O)c1ccc(-n2cccc2/C=C2\SC(=O)N(Cc3ccccc3Cl)C2=O)cc1 | inactive
Cc1ccccc1C(=O)n1ccc2cc(-c3nc(NC(=O)Cc4ccc5c(c4)OCO5)sc3C)ccc21 | inactive
COc1ccc(-c2nc3ccccc3c(=O)n2Cc2ccco2)cc1COc1c(C)cccc1C | inactive
Cc1cc2c(s1)c1cnn(Cc3cc(OC(F)(F)F)ccc3F)c(=O)c1n2C | inactive
